Pf growth 48h – Primary qHTS for delayed death inhibitors of the malarial parasite plastid, 48 hour incubation; P. falciparum luciferase growth in erythrocytes, 48 h; Potency, µM (titrated, usually from 28.7 µM), without a hit: top-dose activity change, negative = inhibition, hits mostly inhibitors; actives 5.9% (n = 310,000); note: potency is the fitted concentration of half-maximal effect
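Luciferase-expressing P. falciparum in infected erythrocytes (2% hematocrit, 0.1% parasitemia final) in RPMI 1640/0.5% Albumax were exposed to compound for 48 hours at 37 C, 5% CO2; growth read as luminescence.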
Giardia FBPA inh-1 – qHTS Assay for Inhibitors of Fructose-1,6-bisphosphate Aldolase from Giardia Lamblia | A8B2U2 | actives 0.71% (n = 290,000) | purified Giardia FBPA | Potency, µM (highest dose often 59.6 µM), inactives show at the highest dose activity, negative = inhibition, hits mostly inhibitors; note: potency is the fitted concentration of half-maximal effect; nearly all actives have a fitted effect of over 55% in size
Target sequence (A8B2U2 whole entry, looked up): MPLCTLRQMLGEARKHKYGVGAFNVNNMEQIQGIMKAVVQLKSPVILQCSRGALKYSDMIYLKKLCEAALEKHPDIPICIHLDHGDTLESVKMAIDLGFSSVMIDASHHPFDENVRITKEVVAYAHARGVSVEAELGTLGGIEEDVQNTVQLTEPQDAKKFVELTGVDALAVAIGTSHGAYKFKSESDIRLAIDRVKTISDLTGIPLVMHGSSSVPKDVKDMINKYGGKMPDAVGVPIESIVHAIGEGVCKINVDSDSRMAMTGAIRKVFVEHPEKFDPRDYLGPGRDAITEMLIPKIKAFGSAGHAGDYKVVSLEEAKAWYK
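Giardia FBPA (40 nM reagent) was preincubated 10 min at RT with compound (up to 57.5 uM final), then substrate plus GAPDH/TPI/NAD/arsenate coupling system with diaphorase/resazurin was added; resorufin fluorescence (525/598 nm) was read after 20 min.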
Pf growth 96h – Primary qHTS for delayed death inhibitors of the malarial parasite plastid, 96 hour incubation; P. falciparum luciferase reporter growth, 96 h; Potency, µM (titrated, usually from 28.7 µM), for the others: top-dose activity change, negative = inhibition, actives largely listed as inhibitors; actives 6.9% (n = 320,000); note: potency is the fitted concentration of half-maximal effect
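96 h incubation, 37 C, 5% CO2, of luciferase-reporter P. falciparum-infected RBCs (2% hematocrit, 0.05% parasitemia final) with test compounds; endpoint luminescence.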
HCMV inh – qHTS Assay for inhibitors of the human cytomegalovirus (HCMV); AID 1259415, 2018; HFF cells, HCMV-luciferase reporter, 72 h; stronger effect = lower value; activity change, negative = inhibition, % at 57.5 µM; actives 4.5% (n = 410,000); in the data active = activity change below about -60%; inconclusive = no clear call, values can overlap the other calls; inactive = above about -39%
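Human foreskin fibroblasts infected with luciferase-reporter HCMV at MOI 1 PFU/cell, compounds at two doses. Luciferase measured 72 h post infection; normalized to buffer-only basal and Salinomycin (10uM) controls.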
Sm TGR inh – qHTS Assay for the Inhibitors of Schistosoma Mansoni Peroxiredoxins. purified TGR, DTNB reduction, TNB absorbance 405 nm. Potency, µM (titrated, usually from 114 µM), for the others: at the highest dose activity change, negative = inhibition, most hits filed as inhibitors. actives 3% (n = 360,000); note: potency is the fitted concentration of half-maximal effect; nearly all actives have a fitted effect of over 60% in size
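TGR 20 nM + NADPH 100 uM (dispensed conc.), cpd preinc 15 min RT; start with NADPH (500 uM addition) then DTNB (15 mM addition). Kinetic TNB absorbance, 405 nm filter. Four-parameter Hill fit across titration.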
Giardia growth – qHTS Assay for Inhibitors of Fructose-1,6-bisphosphate Aldolase from Giardia Lamblia: Giardia lamblia growth inhibition; Giardia lamblia trophozoite growth inhibition; actives 5% (n = 1,500); shares compounds with Giardia FBPA inh-1; Potency, µM (titrated, usually from 57.5 µM), without a hit: at the highest dose activity change, negative = inhibition, actives largely listed as inhibitors;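 note: potency is the fitted concentration of half-maximal effect; trophozoites exposed to compound for 48 h at 37 °C; nearly all actives have a fitted effect of over 70% in size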
Mammal cell tox – qHTS Assay for Inhibitors of Fructose-1,6-bisphosphate Aldolase from Giardia Lamblia: Mammalian cellular toxicity. shares compounds with Giardia FBPA inh-1. mammalian cell viability counter-screen, qHTS. Potency, µM (series often up to 57.5 µM), for the others: at the top dose viability change, negative = toxicity, most hits filed as inhibitors. actives 4% (n = 1,500). AID 2786, 2010;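 note: Chinese hamster ovary cells used as mammalian cytotoxicity surrogate; viability measured as cellular ATP by luminescence; potency is the fitted concentration of half-maximal effect; compound exposure lasted 48 h before reading; nearly all actives have a fitted effect of over 60% in size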
Giardia FBPA inh-2 – qHTS Assay for Inhibitors of Fructose-1,6-bisphosphate Aldolase from Giardia Lamblia: Primary screen confirmation | Potency, µM (series often up to 57.5 µM), inactives show top-dose activity change, negative = inhibition, hits mostly inhibitors | AID 2787, 2010 | purified Giardia aldolase enzyme activity, qHTS | actives 5% (n = 1,500) | shares compounds with Giardia FBPA inh-1; note: potency is the fitted concentration of half-maximal effect; nearly all actives have a fitted effect of over 45% in size
Rabbit aldolase – qHTS Assay for Inhibitors of Fructose-1,6-bisphosphate Aldolase from Giardia Lamblia: Rabbit FBPA Selectivity. AID 2794, 2010. Potency, µM (top dose mostly 57.5 µM), for the others: at the top dose activity, negative = inhibition, actives largely listed as inhibitors. actives 4% (n = 1,500). Rabbit muscle FBPA enzyme inhibition, selectivity counter-screen. shares compounds with Giardia FBPA inh-1; note: potency is the fitted concentration of half-maximal effect; nearly all actives have a fitted effect of over 60% in size
Target sequence (P00883 whole entry, looked up): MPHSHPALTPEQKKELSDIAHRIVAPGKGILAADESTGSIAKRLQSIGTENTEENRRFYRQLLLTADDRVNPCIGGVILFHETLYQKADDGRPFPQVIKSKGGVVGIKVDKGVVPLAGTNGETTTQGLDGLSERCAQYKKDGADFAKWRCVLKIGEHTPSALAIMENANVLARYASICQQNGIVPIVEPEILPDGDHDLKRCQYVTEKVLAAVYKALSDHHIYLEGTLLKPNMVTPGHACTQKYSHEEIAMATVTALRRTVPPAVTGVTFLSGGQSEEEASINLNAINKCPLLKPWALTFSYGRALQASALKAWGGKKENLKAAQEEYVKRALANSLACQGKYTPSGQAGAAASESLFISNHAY
GAPDH coupling – qHTS Assay for Inhibitors of Fructose-1,6-bisphosphate Aldolase from Giardia Lamblia: Coupling assay counterscreen confirmation. actives 6% (n = 1,500). Potency, µM (doses to about 57.5 µM), for the others: at the top dose activity change, negative = inhibition, hits mostly inhibitors. GAPDH coupling enzyme counterscreen, biochemical, qHTS. shares compounds with Giardia FBPA inh-1; note: potency is the fitted concentration of half-maximal effect; nearly all actives have a fitted effect of over 55% in size
Active calls of the source: *; u = inconclusive; x = no result given; [ ] = dose if it differs, or a comment. Sampled rows, rich in hits. Any-hit rate of the full collection: about 14%. Unless noted, calls come from the whole dose curve; as a rule, active = well fitted curve in the direction sought with a large enough effect; inconclusive = small, poorly fitted or top-dose-only effect, or another doubt; inactive = no such curve, though single readings can be large; an effect the other way counts as inactive or inconclusive. % is set by controls: 0 for no effect and ±100 for the full control effect.

SMILES | Pf growth 48h | Giardia FBPA inh-1 | Pf growth 96h | HCMV inh | Sm TGR inh | Giardia growth | Mammal cell tox | Giardia FBPA inh-2 | Rabbit aldolase | GAPDH coupling
COc1ccc(S(=O)(=O)Nc2ccccc2)cc1 | x | x | x | 2 | x | x | x | x | x | x
COC(=O)/C=C1/S/C(=N/NC(=O)c2ccc(OC)cc2)NC1=O | 5% | 12% | u | 34 | -24% | x | x | x | x | x
Cc1nc(NC(=S)NC(=O)c2ccccc2)sc1C | 0% | 11µM* | 114% | 45 | 1% | u | u | -2% | 4% | 8%
Cc1ccc(C(=O)N/C(=C\c2cccc([N+](=O)[O-])c2)C(=O)NC(Cc2ccccc2)C(=O)O)cc1 (centres undefined) | 27% | x | 4% | 14 | 41% | x | x | x | x | x
Nn1cnnc1N/N=C/c1ccc(F)cc1 | 17% | 20µM* | 0% | 8 | -13% | 12% | 9% | u | -11% | u
O=C(NC(=S)Nc1cccnc1Cl)c1ccc(F)cc1 | 124% | 14µM* | 17% | 34 | u | u | 12% | 5% | 0% | 12%
Cc1noc(C)c1C(=O)N1CCC2(CCCN(C(=O)Nc3cccc(F)c3)C2)CC1 | x | -1% | x | x | x | x | x | x | x | x
O=C(CCCn1c(=S)[nH]c2ccsc2c1=O)NCc1ccco1 | u | 16µM* | u | 0 | -17% | -3% | -3% | -1% | 2% | 12%
O=C(NC(=S)Nc1ccc2oc(=O)ccc2c1)c1cccc(Cl)c1 | 7% | 10µM* | 20% | -21 | -19% | 20µM* | 11% | -1% | 11% | 6%
Cc1cc(C)n(CCNC(=O)C2CCC(=O)N(Cc3ccc(Cl)cc3)C2)n1 (centres undefined) | 15% | 8% | -22% | u | -32% | x | x | x | x | x
O=[N+]([O-])c1cc(CN2CCN(c3cccc(C(F)(F)F)c3)CC2)c2cccnc2c1O | 0.83µM* | 16µM* | u | -76* | -27% | -17% | -28% | -10% | -19% | -21%
O=C(NC1CCCCC1)N1CCCCCC1 | 6% | 8% | 20% | -6 | 19% | x | x | x | x | x
O=C(Nc1nnc(C2=COCCO2)o1)c1ccc(F)cc1 | u | 32µM* | u | -31 | 5% | u | 5% | -7% | -12% | -10%
COc1ccc(NC(=O)CNC(c2ccccc2)c2ccccc2)cc1 | 5% | 20µM* | 0% | 59 | 0% | -11% | 3% | -2% | 1% | -1%
COc1ccc(-c2cc(=O)[nH]c(=S)[nH]2)cc1 | 1% | 16µM* | u | 25 | x | u | 6% | 6% | 16% | 4%
Cc1ccc(-n2c(C)c(C)c3c(NCCO)ncnc32)cc1 | 71% | 2% | 32% | -35 | -7% | x | x | x | x | x
CCOC(=O)CCc1c(C)nc(-n2[nH]c(C)c(CCO)c2=O)[nH]c1=O | u | 14µM* | u | -24 | 16µM* | 5%[10.4 µM] | 0% | -4% | 5% | -1%
CCN(CC)c1nc(N2CCN(CCO)CC2)nc2ccccc12 | -41% | 13µM* | u | 11 | 5% | -15% | -10% | 6% | 3% | 12%
Cc1c(C(=O)O)c(C(=O)O)nc2ccc(N3CCOCC3)cc12 | 11% | 11µM* | 36% | x | -17% | 25% | 8% | u | -21% | u
CN(C)NC(=S)Nc1ccc(S(=O)(=O)N2CCCCC2)cc1 | -15% | -24% | -27% | -34 | 1% | x | x | x | x | x
CSc1nccn1C(=O)c1ccccc1[N+](=O)[O-] | 26% | 28µM* | 37% | 12 | u | 11%[10.4 µM] | 9% | -14% | -11% | -10%
COCCn1c(SCC(=O)Nc2ccc(F)cc2)nc2ccccc2c1=O | -30% | 0% | 0% | 12 | -1% | x | x | x | x | x
CCCCc1nc(Cl)c(C#N)c2c1CSC(C)(C)C2 | 6% | 9% | 18% | -26 | 2% | x | x | x | x | x
CC1=C(C(=O)Nc2cccnc2)C(c2cccc(F)c2)n2nc(SCc3ccccc3)nc2N1 (centres undefined) | x | x | x | -22 | 5% | x | x | x | x | x
NS(=O)(=O)c1ccc(NC(=O)c2ccc(S(=O)(=O)N3CCCCC3)cc2)cc1 | x | x | x | 0 | x | x | x | x | x | x
COC(=O)c1cc(S(=O)(=O)N(C)C2CCCCC2)cn1C | -4% | x | u | -18 | -10% | x | x | x | x | x
Nc1nnnn1CC(=O)N/N=C/c1ccccn1 | 13% | 18µM* | -1% | -18 | 17% | -15% | 0% | 2% | 2% | -1%
CCCNC(=O)C1CCC(CNS(=O)(=O)c2ccc3c(c2)CC(C)N3C(C)=O)CC1 (centres undefined) | -7% | x | -2% | 0 | -2% | x | x | x | x | x

Source: PubChem
